According to PubChem BioAssay (NCI):
Compounds without any hit were thinned out: in the full panel of roughly 83,000, 20% have a hit.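 Single-concentration screen, 48 h exposure, 96-well plates. Endpoint: percent growth. Below 10 = active.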 A number with no mark means an inactive call. The source made the active and inactive calls.

What was measured:
Assay in all cases: NCI-60 one-dose screen, 48 h (100 = growth as untreated, 0 = no growth, -100 = all killed)
Details in all cases: 10 µM unless noted
HCT-15 colon = test system: HCT-15 colon
HT29 colon = test system: HT29 colon
SNB-75 CNS = test system: SNB-75 CNS
SNB-19 CNS = test system: SNB-19 CNS
U251 CNS = test system: U251 CNS
PC-3 prostate = test system: PC-3 prostate
SK-MEL-5 melanoma = test system: SK-MEL-5 melanoma
UACC-62 melanoma = test system: UACC-62 melanoma
LOX IMVI melanoma = test system: LOX IMVI melanoma
SK-MEL-28 melanoma = test system: SK-MEL-28 melanoma
SK-MEL-2 melanoma = test system: SK-MEL-2 melanoma
EKVX NSCLC = test system: EKVX NSCLC
TK-10 renal = test system: TK-10 renal
ACHN renal = test system: ACHN renal
CAKI-1 renal = test system: CAKI-1 renal
CCRF-CEM leukemia = test system: CCRF-CEM leukemia
MOLT-4 leukemia = test system: MOLT-4 leukemia
SN12C renal = test system: SN12C renal
UO-31 renal = test system: UO-31 renal
A498 renal = test system: A498 renal

| Structure (SMILES) | growth (HCT-15 colon) | growth (HT29 colon) | growth (SNB-75 CNS) | growth (SNB-19 CNS) | growth (U251 CNS) | growth (PC-3 prostate) | growth (SK-MEL-5 melanoma) | growth (UACC-62 melanoma) | growth (LOX IMVI melanoma) | growth (SK-MEL-28 melanoma) | growth (SK-MEL-2 melanoma) | growth (EKVX NSCLC) | growth (TK-10 renal) | growth (ACHN renal) | growth (CAKI-1 renal) | growth (CCRF-CEM leukemia) | growth (MOLT-4 leukemia) | growth (SN12C renal) | growth (UO-31 renal) | growth (A498 renal) |
| --- | --- | --- | --- | --- | --- | --- | --- | --- | --- | --- | --- | --- | --- | --- | --- | --- | --- | --- | --- | --- |
| Cc1cc2c(C(C)C)c(O)c(O)c(/C=N/O)c2c(O)c1-c1c(C)cc2c(C(C)C)c(O)c(O)c(/C=N/O)c2c1O | 29.3% | 1.38% (active) | 80.3% | 30.4% | 1.13% (active) | 27.9% | 16.3% | 9.12% (active) | -22.9% (active) | 19.8% | -10.2% (active) | 27.2% | 0.867% (active) | 24% | 26.6% | 10.1% | -7.59% (active) | – | – | – |
| NS(=O)(=O)Oc1cccc(-c2nc3sccn3c2-c2ccccc2)c1 | 29% | 27% | -9.42% (active) | 51.1% | 36.3% | 72.4% | 32.3% | 36.3% | 49.5% | 60.4% | 55.6% | – | 87.9% | 75.1% | 45.7% | 40.2% | 31.1% | 53% | 68.8% | 7.63% (active) |
| C=CCn1c(SCC(=O)Nc2ccc(C(=O)/C=C/c3ccc(Cl)cc3)cc2)nnc1-c1ccccc1 | 87.7% | 89.2% | 70.8% | 92.6% | 94.3% | 75.2% | 98.7% | 85.1% | 92.3% | 90.2% | 109% | – | 87.9% | 99.9% | 92.6% | – | 68.6% | 92.8% | 76.5% | 99.5% |
| CN(C)c1ccc(Cc2cc(-c3ccccc3)nn(C/C(=N/O)c3ccccc3)c2=O)cc1 | 50.1% | 32.9% | 72.9% | 64.4% | 44.3% | 30.9% | 55.8% | 39.3% | 53% | 72% | 67.9% | – | 84.5% | 52.8% | 53.6% | 46.6% | 35.1% | 17.9% | 36.1% | -3.2% (active) |
| C#Cc1ccc(NC(=O)Cc2ccc(/C=C/C(=O)c3nccn3C)cc2)cc1 | 23% | 6.76% (active) | 12.7% | 39.3% | 15.1% | 39.6% | 87.3% | 72.9% | 24.1% | 107% | 103% | 78.4% | 94.9% | 96.5% | 47.7% | 21.4% | 40.8% | – | 58.7% | 105% |
| CCN=c1sc2c(n1NC(=O)c1cc3ccc1CCc1ccc(cc1)CC3)C(=O)c1ccccc1C2=O | -68.1% (active) | 49% | -98.2% (active) | -74.3% (active) | -81.5% (active) | -2.79% (active) | -96.9% (active) | -54% (active) | -83.9% (active) | -81.2% (active) | -40.6% (active) | -61.3% (active) | 88.6% | -90.2% (active) | 8.85% (active) | -16% (active) | -32.8% (active) | – | -73.1% (active) | – |
| CN(C)CCCN(CCC1CCCCC1)CCC1CCCCC1 | 15% | 7.47% (active) | 62.2% | 86.7% | 12.3% | 46.9% | -82.1% (active) | -78.5% (active) | 5.93% (active) | -97.8% (active) | 61.4% | 73.2% | – | 65.8% | 52.9% | 21.4% | 15.9% | – | 42% | 58.8% |
| COc1cccc(C(=O)Nc2cccc(NC(=O)c3ccccn3)c2)c1 | 90.7% | 93.1% | 90.3% | 108% | 109% | 98.3% | 97.3% | 96.3% | 95.2% | 97.5% | 108% | – | 96.6% | 100% | 99.1% | 103% | 88.6% | 98.8% | 79.5% | 93% |
| COC(CCP(=O)(c1ccccc1)c1ccccc1)(C(=O)c1ccccc1)c1ccccc1 (stereo unspecified) | 52.6% | 57.5% | 84.9% | 71.6% | 71.3% | -46.2% (active) | 34.3% | 53.8% | 64.6% | 89.1% | 34.7% | 59.2% | 81.1% | 71.5% | 87.1% | – | 18.3% | – | 33.4% | 83.4% |
| CCc1ccc(Cc2cnc(NC(=O)c3cc(C)oc3C)s2)cc1 | 24.3% | 10.8% | -4.36% (active) | 37.1% | 33.3% | 37.7% | 36.8% | 25.3% | 41.3% | 59.5% | 59.4% | 39.6% | 60.1% | 48.7% | 22.2% | 28.5% | 29.2% | – | – | 8.18% (active) |
| Cc1c2cnccc2c(C)c2c1c1cc(C(=O)O)ccc1n2C | 1.03% (active) | 7.11% (active) | -7.4% (active) | 2.23% (active) | 0.0209% (active) | 10.4% | -84.7% (active) | -55% (active) | -27.1% (active) | -27.4% (active) | -65.5% (active) | – | -7.59% (active) | -15% (active) | -6.62% (active) | 5.53% (active) | 1.6% (active) | 0.942% (active) | -36.5% (active) | -57.4% (active) |
| CCCCCCCCOC(=O)c1c(C)[nH]c(/C=C2\N=C(c3ccc[nH]3)C=C2OC)c1C | 1.19% (active) | -11.2% (active) | -20.8% (active) | 25.4% | -8.43% (active) | 18% | -99.2% (active) | -25.7% (active) | -44.9% (active) | -12.5% (active) | -70.3% (active) | 27.8% | 9.67% (active) | -18.9% (active) | -13.2% (active) | – | 4.33% (active) | – | -52.1% (active) | -7.97% (active) |
| CCOC(=O)CC1C(CNC(=O)NC)OC(n2cnc3c(NC(=O)Nc4ccccc4)ncnc32)C1O[Si](C)(C)C(C)(C)C (stereo unspecified) | 55.7% | 27% | 63.4% | 93.9% | 34% | 47% | 58.3% | 80.4% | 50.5% | 83.9% | 54.3% | – | 43.5% | 68.7% | 81.6% | 49.9% | 50.1% | 60.7% | 57% | 71.3% |
| N#CSCc1cc(Cl)c(CSC#N)cc1Cl | 31.9% | 40.6% | 47.9% | 89% | 106% | 75.8% | 48.5% | 71.1% | 30.5% | 87.9% | 96.5% | – | 94% | 45.3% | 38.3% | 2.13% (active) | 17.7% | 41.5% | 41.9% | 104% |
| Cn1cc(-c2ccc3occ(-c4cccc(-c5ccncc5)c4)c3n2)cn1 | 5.33% (active) | 7.76% (active) | -12.8% (active) | 29.4% | 25.4% | 19.6% | -46.4% (active) | -15.7% (active) | 14.9% | 30.6% | -1.75% (active) | 30.7% | 9.56% (active) | 21.9% | 12% | 10.9% | 13.2% | – | 11.3% | -15.7% (active) |
| O=C(N/N=C/c1ccccc1Cl)c1ccccc1Nc1ccnc(C(F)(F)F)c1 | 10.4% | 3.22% (active) | -14.5% (active) | 17.1% | 3.95% (active) | 2.99% (active) | -50.7% (active) | -32.7% (active) | 4.1% (active) | 25.7% | -24% (active) | – | 16.1% | 1.95% (active) | 1.49% (active) | 11.2% | 2.63% (active) | 9.09% (active) | 1.62% (active) | -25% (active) |
